KLK7 zymogen act = proKLK7 zymogen activators, primary screen, biochemical, fluorescence intensity; Kallikrein-7 (Homo sapiens), P49862; purified proKLK7, EDANS-DABCYL substrate fluorescence; 100% is mature enzyme control, 0% vehicle; activation, % at 7 µM; 370,000 tested, 0.9% active;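 active = activation above the mean of all tested compounds plus 3 SD, computed per campaign excluding outliers beyond control limits, cut at about 13% in these data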
Target sequence (P49862 whole entry, looked up): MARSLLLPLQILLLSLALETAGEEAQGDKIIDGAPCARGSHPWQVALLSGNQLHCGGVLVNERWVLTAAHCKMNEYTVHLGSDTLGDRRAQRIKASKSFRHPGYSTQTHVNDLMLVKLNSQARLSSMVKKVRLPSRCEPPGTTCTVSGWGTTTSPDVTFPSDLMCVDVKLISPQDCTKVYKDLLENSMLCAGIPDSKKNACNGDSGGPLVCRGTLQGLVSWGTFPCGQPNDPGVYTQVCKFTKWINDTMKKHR
bovine MsrA act = bovine MsrA enzyme activators, primary screen, biochemical, absorbance, HTS. purified bovine MsrA, absorbance read-out. activation, % at 10.6 µM. 360,000 tested, 0.3% active. AID 602163, 2012; in the data active = activation above about 7.5%;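 also: 0% = vehicle and 100% = reference activator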
MsrA inhibitor = bovine MsrA enzyme inhibitors, primary screen, biochemical, absorbance, HTS; Methionine sulfoxide reductase A (Bos taurus); purified bovine MsrA, absorbance read-out; inhibition, % at 15.5 µM; 360,000 tested, 0.75% active; AID 651718, 2012; in the data active = inhibition above about 4.5%;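 also: 0% = vehicle wells with enzyme and 100% = reference inhibitor wells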
SMARCA2 activ = SMARCA2 (BRM) function activators, primary screen, cell-based, luminescence, high throughput; MG213 cells, MMTV-luciferase reporter, dexamethasone, overnight; activation, % at 9.1 µM; 370,000 tested, 1% active; AID 652017, 2013; in the data active = activation above about 7.8%;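 also: 0% = vehicle wells and 100% = reference activator wells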
MsrA activ conf = bovine MsrA activators, retest, confirmation, biochemical, absorbance, HTS. purified bovine MsrA, absorbance read-out. 1,000 tested, 12% active. activation, % at 10.6 µM. shares compounds with bovine MsrA act; in the data active = activation above about 4%;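 also: enzyme coupled to thioredoxin and thioredoxin reductase with NADPH; 0% = vehicle wells and 100% = reference activator wells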
* = called active by the depositor; nt = no result shown; ! = a repeat was not active. Shown are actives, neighbours in structure and some others; about 2.8% of the full set was active somewhere.

SMILES	KLK7 zymogen act	bovine MsrA act	MsrA inhibitor	SMARCA2 activ	MsrA activ conf
CC(C(=O)N1CCN(Cc2ccccc2)CC1)n1ncn2cccc2c1=O (configuration not stated)	-0.9	-0.9	0.1	5.6	nt
Cc1cccc(NNC(=S)Nc2c(C)cccc2C)c1	0.4	8.0*	1.3	2.5	1.4
Nc1c(Cl)ncnc1N/N=C/c1ccnc2ccccc12	-1.2	-2.3	0.8	3.1	nt
O=c1[nH]c(/C=C\c2ccc(O)c(Cl)c2)nc(O)c1[N+](=O)[O-]	0.7	-1.8	4.6*	-1.1	nt
O=S1(=O)c2ccccc2-c2c(nnn2Cc2ccccc2)CN1C1CC1	0.2	nt	nt	2.6	nt
O=C(O)CCCc1nc2ccccc2s1	0.3	-7.8	-1.0	1.0	nt
O=C(CN1C(=O)N/C(=C\c2ccccc2OCc2ccc(C(=O)O)cc2)C1=O)Nc1ccccc1F	0.4	-5.9	4.6*	-2.8	nt
COC(=O)[C@]12CCCCC=C1N(Cc1ccc(OC)cc1)C(=O)[C@@H]2CC(=O)N1CCCCC1	-0.4	nt	nt	-1.5	nt
COc1ccc(N2CCN(C(CNC(=O)C(C)(C)C)c3ccco3)CC2)cc1 (configuration not stated)	0.0	-1.9	0.3	0.9	nt
COC(=O)c1cc2c(c3c4ccccc4n(S(=O)(=O)c4ccccc4)c13)C(=O)N(C)C2	0.8	nt	0.9	-4.8	nt
Cc1ccsc1/C=N\Nc1cn[nH]c(=O)c1Cl	-0.6	-6.2	3.9	5.1	nt
CC(C)C[C@H]1CNC(=O)C(=O)N1C[C@@H]1CCCN1C[C@H](Cc1ccccc1)N1C[C@H](Cc2ccccc2)N(CC2CCCCC2)C(=O)C1=O	0.5	7.9*	-0.6	-0.6	0.5
O=C(NCc1ccccc1)c1ccc2c(=O)n(CC3CCCO3)c(=S)[nH]c2c1 (configuration not stated)	-0.6	12.8*	0.9	-2.5	3.1
CC(C(=O)N1CCCCC1)n1ncn2cccc2c1=O (configuration not stated)	0.1	19.8*	-0.1	-2.8	-0.1
O=c1[nH]c(/C=C\c2ccc(O)cc2)nc(O)c1[N+](=O)[O-]	-0.7	-4.0	3.8	1.8	nt
Cc1cc(C)c2oc(=O)cc(CN3CCOCC3)c2c1	0.6	-5.2	-0.5	0.2	nt
CC(C)(C)C(=O)CSc1nnc(SCc2cccc3ccccc23)s1	0.1	nt	nt	-4.4	nt
CCOc1ccc2oc(C(=O)OCC(=O)N3C(C)CCCC3C)c(C)c2c1 (configuration not stated)	-0.8	8.7*	0.9	-2.4	-1.0
CCCOC(=O)c1ccc(NC(=O)CN(C)Cc2cccs2)cc1	0.2	9.9*	-0.3	0.2	0.6
CCOC(=O)c1cnc(SCC(=O)c2ccc(C)cc2)nc1N	-0.2	-10.2	-1.0	0.9	nt
Cc1ccc(S(=O)(=O)CCC(=O)c2ccc(O)cc2O)cc1	-4.8	-1.5	3.4	4.0	nt
O=C(Nc1cccc(C(F)(F)F)c1)OC1CC2CC1[C@H]1CCCCN1[C@H]2Cc1ccccc1 (some centres not stated)	-0.5	nt	nt	-4.4	nt
O=C(c1ccc(NS(=O)(=O)c2ccc(Cl)c(Cl)c2)cc1)N1CCOCC1	-0.1	-3.4	0.2	-2.0	nt
CCc1nc2ccc(C(=O)NCc3ccc4c(c3)OCO4)cn2c1N(C)Cc1ccc(OC)cc1	1.0	-4.3	2.3	-6.2	nt
COC(=O)[C@H](NC(=O)c1cc(-c2ccccc2)nc2ccccc12)c1ccccc1	-0.7	9.4*	0.9	-3.6	-0.2
SMILES	KLK7 zymogen act	bovine MsrA act	MsrA inhibitor	SMARCA2 activ	MsrA activ conf
Cc1cc(N)n(-c2cc(C)c3ccccc3n2)n1	1.1	-5.9	1.1	7.9*	nt
COC(=O)C1=CN(c2ccc(Oc3ccccc3)cc2)C(N)=C(C#N)C1c1ccccc1 (configuration not stated)	-5.8	nt	-0.7	-0.7	nt
COCCN1C(=O)C2=C(C1=O)C1N(C)c3ccccc3[C@@]13C[C@@H](CO)N(C(=O)CCC(=O)OC)C3=N2 (some centres not stated)	0.6	nt	nt	-1.7	nt
CCc1cc2c(=O)c(-c3nc4ccccc4n3C)c(COCC(=O)O)oc2cc1OC(=O)C(C)(C)C	0.3	-10.1	0.6	1.8	nt
CCCCCCCCN1C(=O)[C@@H](CC(=O)NCc2cccc3ccccc23)C[C@@]2(C(=O)OC)C1=C[C@H](COCc1ccccc1)O[C@@H]2C	0.1	nt	nt	-3.5	nt
O=C(c1nc2nc(-c3ccccc3)cc(C(F)(F)F)n2n1)N1CCOCC1	0.4	-5.2	3.3	-2.9	nt
CCC1CCc2sc(C(=O)N(C)CC(=O)Nc3cccc(OC)c3)cc2C1 (configuration not stated)	0.7	10.7*	-1.2	-2.8	-1.5
O=C(Nc1ccccc1Cl)N1CCN(c2ccc3nnc(-c4ccccc4)n3n2)CC1	nt	17.4*	nt	nt	-1.5
CCOC(=O)C1=CC[C@@H](c2cccc(C)c2)N(S(=O)(=O)c2ccc(C)cc2)[C@H]1C(=O)OCC	0.9	9.9*	-0.5	-0.7	0.8
COc1cc(OC)cc(C2=Cc3ccc(OC)cc3C(CC(C)=O)N2c2ccc(C#CC3(O)CCCCC3)cc2)c1 (configuration not stated)	4.8	-8.0	2.4	-12.9	nt
CCOc1ccc(NC(=O)CSCc2cnn(-c3ccccc3)c2-n2cccc2)cc1	0.5	8.8*	-0.4	-1.6	0.6
Cc1ccc(S(=O)(=O)N(C)c2ccc3c(c2)C(=O)c2ccccc2-3)cc1	0.8	-5.2	-0.9	-1.9	nt
COc1ccc(-c2cc(NC=O)c3ncc(-c4ccc(C(C)=O)cc4)n3c2)cc1OC	-5.5	-7.1	0.8	7.9*	nt
O=C(Nc1ccc2ccccc2c1)NC1CCCCN(Cc2ccc(Cl)cc2)C1=O (configuration not stated)	0.4	nt	nt	-4.9	nt
O=C(COc1ncnc2ccccc12)c1ccc(Cl)cc1	0.3	-5.0	-0.3	7.8*	nt
Nc1ccc(OCc2ccccc2)cc1	0.1	-2.5	0.0	-0.8	nt
O=C(Nc1ccc(F)cc1)OC[C@@H]1CSCCS(=O)(=O)N1	-0.1	nt	1.0	-2.7	nt
Cc1ccc(N=Nc2cc(C)ccc2O)c(C)c1	-0.5	10.5*	-0.6	1.6	-0.3
Cc1oc(CC(C)C)cc1C(=O)Nc1cccc2ccccc12	0.1	7.8*	-0.2	-1.5	0.1
COc1ccc(CCNC(=O)c2cc3c(=O)n4cccc(C)c4nc3n(CCCN3CCOCC3)c2=N)cc1	0.1	-0.8	0.7	-0.1	nt
Cc1cc(N)n(-c2ccccc2)n1	0.0	-10.7	-1.1	1.3	nt
c1ccc(Cn2c(-c3ccco3)nc3nc4ccccc4nc32)cc1	-41.5	-2.4	2.5	5.7	nt
C=CCN1[C@@H](CC(C)C)COc2cccc(NCCCN3CCOCC3)c2S1(=O)=O	0.6	nt	-0.4	-4.0	nt
CCCCN(CC)C(=O)c1cc2c(=O)n3cccc(C)c3nc2s1	3.6	10.3*	0.8	-2.5	-2.5
CC1COc2ccccc2N1C(=O)c1ccc(Cl)cc1 (configuration not stated)	-0.1	9.0*	0.3	-1.2	-4.7
COc1cc(/C=C/C(=O)OCC(=O)c2ccc[nH]2)cc(OC)c1OC	-0.1	-1.7	-0.5	-1.9	nt

Compound activity: PubChem, The Scripps Research Institute Molecular Screening Center
